Hits are enriched below; roughly 2.3% of the tested compounds scored in any of these assays.
CHO-K1 Ca antag = nonselective inhibitor or artifact in parental CHO-K1 cells | inhibition, % at 3 µM | ATP-induced calcium, Fluo-8 fluorescence | 0.6% of 360,000 active | AID 602250;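 active = inhibition above a per-plate cutoff, the plate's mean sample inhibition plus 3 SD, cut at about 24% in these data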;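 note: 0% = DMSO plus EC80 ATP and 100% = DMSO alone without ATP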
CHRM1 agonist = agonists of human M1 muscarinic receptor | P11229 | CHO-K1 hM1, Fluo-8 calcium fluorescence, agonist mode; 0% DMSO, 100% acetylcholine EC100 | activation, % at 3 µM | 0.33% of 360,000 active | AID 588814;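 active = activation above the run's mean compound activation plus 3 SD, cut at about 16% in these data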;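 note: peak over basal fluorescence ratio within a 140 s kinetic read after compound addition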
Target sequence (P11229 whole entry, looked up): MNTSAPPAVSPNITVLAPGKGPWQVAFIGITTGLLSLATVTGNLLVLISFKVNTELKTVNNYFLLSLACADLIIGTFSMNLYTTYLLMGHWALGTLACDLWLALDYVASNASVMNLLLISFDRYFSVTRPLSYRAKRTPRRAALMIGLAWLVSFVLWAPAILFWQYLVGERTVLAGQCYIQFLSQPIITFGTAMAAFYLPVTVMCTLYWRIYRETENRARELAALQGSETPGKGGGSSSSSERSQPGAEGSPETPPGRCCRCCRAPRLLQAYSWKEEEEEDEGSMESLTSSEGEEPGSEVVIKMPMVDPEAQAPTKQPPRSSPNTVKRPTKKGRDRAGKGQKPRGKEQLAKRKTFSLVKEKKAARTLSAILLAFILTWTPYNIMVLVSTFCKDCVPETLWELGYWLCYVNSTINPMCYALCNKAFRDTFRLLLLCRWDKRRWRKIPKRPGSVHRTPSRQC
CHO-K1 Ca PAM = counter-screen for M1 PAMs: effect in parental CHO-K1 cells; 0.02% of 360,000 active; activation, % at 3 µM; ATP EC20, Fluo-8 calcium fluorescence; 0% at ATP EC20, 100% at ATP max;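 active = activation above the run cutoff, the mean activation of all test compounds plus 3 SD, cut at about 40% in these data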;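 note: peak over basal fluorescence ratio in a 140 s read after ATP addition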
M1 ag parental = nonselective activator or artifact in parental CHO-K1 cells; Fluo-8 calcium fluorescence; scaled to maximal ATP response, vehicle zero; activation, % at 3 µM; 0.48% of 360,000 active; AID 602248; in the data active = activation above about 15%;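 note: untransfected CHO-K1 host cells lacking M1 receptor as counterscreen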
M1 antag = blocks human M1 muscarinic receptor. P11229. CHO-K1 hM1, Fluo-8 calcium fluorescence, ACh EC80 antagonist. inhibition, % at 3 µM. 1.3% of 360,000 active. AID 588852;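 active = percent inhibition above its own plate's cutoff, namely the mean of that plate's compound wells plus 3 SD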;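 note: peak over basal fluorescence ratio during 140 s after agonist addition; 0% = ACh EC80 plus DMSO and 100% = DMSO alone without agonist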
M1 PAM = potentiates human M1 receptor response to acetylcholine; P11229; CHO-K1 hM1, Fluo-8 calcium fluorescence, ACh EC20; 0% = ACh EC20, 100% = maximal ACh; activation, % at 3 µM; 0.088% of 360,000 active; AID 588819; in the data active = activation above about 19%, passing the limit was not always enough
Active calls of the source: *; x = not tested or not shown.

SMILES	CHO-K1 Ca antag	CHRM1 agonist	CHO-K1 Ca PAM	M1 ag parental	M1 antag	M1 PAM
O=C(Cc1csc(NC(=O)Nc2cccc(Cl)c2)n1)NCc1ccccn1	-2	1	5	8	2	-2
CCOC(=O)C1CCCN(C(=O)c2cc(Cl)ccc2Cl)C1 (stereo not drawn)	-33	19*	11	2	-5	2
CN1CCC(C2(O)c3ccccc3CSc3sccc32)CC1 (stereo not drawn)	4	-6	5	1	18	-17
Cc1cccc(C2(c3cccc(C)c3)CC2C(=O)Nc2ccc([N+](=O)[O-])cc2O)c1 (stereo not drawn)	26*	-3	-11	6	25	-15
COC(=O)C1CCN(c2cc(=O)n(Cc3ccc(F)cc3)c(=O)[nH]2)CC1	-4	-1	14	0	-11	8
COc1cc(C2CC(=O)C3=C(C2)Nc2ncnn2C3c2cccs2)cc(OC)c1OC (stereo not drawn)	-10	1	14	0	-14	21
NC(=O)c1ccsc1NC(=O)COC(=O)CCCOc1ccccc1	17	3	-3	14	27	-13
CCOC(=O)c1[nH]ncc1CN1CCCC(C(=O)c2cccc(OC(C)C)c2)C1 (stereo not drawn)	10	-10	-9	0	2	-3
Cc1nn(CC(=O)NCc2cccnc2)c(C)c1[N+](=O)[O-]	11	-2	-17	0	-12	18
CCCCN1C[C@H](c2ccccc2)[C@@H](CC(=O)NC)C1=O	34*	1	-9	0	-17	5
C#Cc1cccc(C(=O)N2CCCC(C(=O)c3ccc(OC)cc3C)C2)c1 (stereo not drawn)	25*	-4	-22	1	-2	1
O=c1c(Cc2c(F)cccc2Cl)c(O)ccn1CCCN1CCOCC1	-6	-6	12	0	-2	5
O=C1NCCN1CCNc1nc(NCc2ccccc2)nc2ccsc12	27*	47*	-13	32*	70*	-33
Cn1c(N2CCN(C(c3ccccc3)c3ccccc3)CC2)nc2c1c(=O)[nH]c(=O)n2C	6	-2	-8	5	15	-6
c1ccc(Cc2noc(CN3CCN(Cc4ccc5c(c4)OCO5)CC3)n2)cc1	-2	-14	4	0	4	-8
O=C(CNC(=O)c1ccccc1)OC(C(=O)O)c1ccc(F)cc1 (stereo not drawn)	-6	-3	16	1	-5	1
Oc1ccccc1N1CCN(C(=S)NCCc2ccccc2)CC1	28*	-2	-16	3	13	-13
C[C@H](NC(=O)[C@@H]1CSC2c3ccccc3C(=O)N21)C(=O)NC1CCCC1 (stereo partly drawn)	1	0	-13	0	27*	-10
NC(=O)c1cccc(-c2cnc3c(Nc4cccc(OC(F)(F)C(F)F)c4)nccn23)c1	31*	2	-16	0	-4	6
CCC(c1nnnn1-c1ccc2c(c1)OCCO2)N1CCc2ccccc2C1 (stereo not drawn)	-19	x	5	2	x	x
COc1cc(OC)cc(C(=O)Nc2ccccc2C(=O)NC2CC2)c1	-6	-2	4	3	4	-2
O=c1c2c(nc3n1CCCCC3)-c1ccccc1CC21CCCC1	-25	-9	10	0	31*	-33
CCOC(=O)c1c(OCCO)nn(-c2ccc(Cl)cc2)c1N	33*	-2	-18	3	7	-9
CC1CCN(CCc2nc3cc(NC(=O)NC4CCCCC4)ccc3n2C)CC1	-1	-8	8	0	36*	-19
COc1ccc(CNS(=O)(=O)c2c(C(=O)N3CCCCCC3)c(C)n(C)c2C)cc1	26*	-1	3	0	-16	4
SMILES	CHO-K1 Ca antag	CHRM1 agonist	CHO-K1 Ca PAM	M1 ag parental	M1 antag	M1 PAM
COC(=O)c1ccc(NC(=O)c2cccc(Cl)c2)o1	0	-3	17	1	-3	1
CN(CC(=O)Nc1c(Cl)cccc1Cl)C(=O)CCNS(=O)(=O)c1ccccc1C(F)(F)F	10	-1	-22	0	22	-8
COc1ccc([N+](=O)[O-])cc1NC(=O)C(C)OC(=O)Cn1[nH]c(=O)c2ccccc2c1=O (stereo not drawn)	-4	0	6	1	-18	16
Cc1cc(C)cc(OCC(O)CN2CCC(CN3C(=O)c4cccc5cccc(c45)C3=O)CC2)c1 (stereo not drawn)	4	2	-4	8	48*	-20
O=C(Nc1ccnn1C1CCN(Cc2cc(Cl)ccc2O)CC1)c1cccnc1	-10	-5	-5	2	40*	-16
O=C(CCN1CCN(CCO)CC1)Nc1ccc(OCc2ccccc2)cc1	0	-7	5	1	-8	8
O=C(COC(=O)CNC(=O)c1ccc(Br)o1)Nc1ccc2c(c1)OCCO2	5	4	3	1	-1	3
CCCCCCN1C[C@H](n2cc(-c3ccc(F)cc3)nn2)[C@@H](O)C[C@@H]1c1ccc(C)cc1	-9	3	13	1	19*	-10
Cc1c(NC(=O)c2cccc(S(=O)(=O)N(C)c3ccccc3)c2)c(=O)n(-c2ccccc2)n1C	-9	-7	-20	1	38*	-20
CCN(c1ccc(NC(=O)COC(=O)c2ccc(S(=O)(=O)N3CCCC3)cc2)cc1)C(C)C	-6	-6	4	1	68*	-25
CCOCc1nnc(NC(=O)C2c3ccccc3Oc3ccccc32)s1	7	6	16	20*	12	-13
N#CC(Sc1ccccn1)c1ccc(Cl)cc1Cl (stereo not drawn)	10	-10	11	4	39*	-29
O=C(c1nc2ccccn2c1CNCCCn1cccn1)N1CCCC1	-14	-4	11	3	-12	3
Cc1noc(C)c1NC(=O)Nc1cccc2c1O[C@H](CN(C)C(=O)NC1CCCCC1)[C@@H](C)CN([C@H](C)CO)C2=O	-15	-3	18	1	14	-4
CCN(CC)CCOC(c1ccccc1)c1ccc(C)cc1 (stereo not drawn)	1	-7	19	1	96*	-26
Cc1cccc(C)c1OCc1cc(C(=O)N2CCC(c3ccncc3)CC2)no1	10	-1	6	11	29*	-14
c1ccc(Cc2noc(CN3CCN(C4CCc5ccccc5C4)CC3)n2)cc1 (stereo not drawn)	-14	-8	3	2	88*	-27
OC(COC(c1ccc(Cl)cc1)c1ccc(Cl)cc1)CN1CCc2ccccc2C1 (stereo not drawn)	-7	-7	29	16*	4	-3
O=C(C1CCN(c2nnc(-n3cccc3)s2)CC1)N1CCCCC1	-15	-5	13	1	21	-12
O=C(Cc1c[nH]c2ccccc12)NCc1ccccc1F	-14	-8	12	1	0	8

Source: PubChem BioAssay (The Scripps Research Institute Molecular Screening Center)
